Activity calls are given as the source filed them. No rule for the calls is given here.
experiment: Brca1-Bard1 BiLC signal decrease – luminescence, single concentration, counter-screen for Mdm2/MdmX interaction inhibitor project, confirmation (AID 504668); conditions: Brca1/Bard1 bimolecular luciferase complementation counterscreen, at 8 µM, hits give high values

Row | Structure (SMILES) | inhibition
1 | CC[N+]1=C(C)C(C)(C)c2cc(C)ccc21 | 28.2% (active)
2 | CCOc1ccc(-c2nnc(SCC(=O)Nc3ccc4c(c3)c3ccccc3n4CC)n2N)cc1 | 23.1% (active)
3 | Oc1ccc(CN2CCc3ccccc3C2)c2cccnc12 | 24.4% (active)
4 | CCOc1ccccc1CNC(=O)c1cc2oc3ccccc3c2n1C | 26.3% (active)
5 | CC(=O)N1CCN(c2ccc(NC(=O)c3ccc([N+](=O)[O-])o3)cc2Cl)CC1 | 26.6% (active)
6 | Cc1cc(C)cc(OCc2nc3ncc(Br)cc3[nH]2)c1 | 30.8% (active)
7 | Cc1ccc(-n2c(-c3ccccc3)c[n+]3c2CCc2ccccc2-3)c(C)c1 | 26.4% (active)
8 | CCCCSc1nc(C)cc(SCC(=O)N/N=C/c2cccc(OC)c2O)n1 | 34.4% (active)
9 | CCN(CC)CCCNC(=O)c1ccc2c(Cl)c3c(nc2c1)CCCC3 | 30.8% (active)
10 | COc1ccc2nc(NC(=O)/C=C/c3ccc4c(c3)OCO4)sc2c1 | 35.2% (active)
11 | O=C(CCS(=O)(=O)c1ccc(F)cc1)Nc1nc(-c2ccncc2)cs1 | 34.2% (active)
12 | Cc1ccccc1-c1nc(CN2CCC(C(=O)NCCCN3CC(C)CC(C)C3)CC2)c(C)o1 (stereo unspecified) | 25.7% (active)
13 | COc1ccc(N=Nc2ccc(O)c3ncccc23)cc1 | 31.7% (active)
14 | CS(=O)(=O)Nc1ccccc1C(=O)Nc1cc(Cl)cc(Cl)c1 | 28.3% (active)
15 | O=C(N/N=C/c1ccc(O)c2ncccc12)c1cccc(Br)c1 | 32.5% (active)
16 | N=c1c(C(=O)NC2CCCCC2)cc2c(=O)n3ccccc3nc2n1Cc1ccco1 | 33.2% (active)

Source: PubChem BioAssay
